The record followed here is PubChem BioAssay.

In one experiment the target is Albumin (Bos taurus) (UniProt P02769). Kind of experiment: bovine serum albumin binders on microarray, profiling panel, artefact control for SMM control protein annotation, biochemical, small-molecule microarray, Alexa647 label, 635/667 nm fluorescence (AID 1118).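 Note: score merges 667 nm emission intensity and signal-to-noise per printed compound spot.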 The settings on record: BSA-A647 binding, fluorescence 635 nm, higher = more signal.
Experiment [1] can be described thus: small-molecule microarray binders of probe aXIP, primary screen, biochemical, NeuroSMM set, 635/667 nm fluorescence (AID 1119).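 Note: probe is the protein aXip251-270 applied at 1 µg/mL to compound-printed slides; binding of probe to printed compounds measured as 667 nm fluorescence plus signal to noise.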 Conditions: higher = more signal, called active from +8 up or from −8 down.
The nature of experiment [2]: small-molecule binders of probe aNOTCH3, primary screen, biochemical, small-molecule microarray, 635/667 nm fluorescence (AID 1120).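 Note: probe is a biotin-tagged antibody raised against NOTCH3 rather than NOTCH3 protein; score merges spot fluorescence near 667 nm with spot signal to noise.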 Conditions: higher = more signal.
Experiment [3] in a line: small-molecule binders of probe aNOTCH2, primary screen, biochemical, small-molecule microarray, 635/667 nm fluorescence (AID 1121).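 Note: score merges feature fluorescence read at 667 nm with its signal to noise.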 The settings on record: higher = more signal.
The target of experiment [4] is Carbonic anhydrase 2 (Homo sapiens) (UniProt P00918). Kind of experiment: CAII small-molecule binders, profiling panel, biochemical, small-molecule microarray, Alexa647-labelled CAII (AID 1122). Conditions: CAII-A647 binding fluorescence, higher = more signal.
A short description of experiment [5]: COS7 lysate on small-molecule microarray, probe aHis, 635 nm (AID 1123).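 Note: z-score combines 667nm fluorescence intensity with signal-to-noise per printed compound spot.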 Conditions: COS7 cell lysate, fluorescence, higher = more signal.
A short description of experiment [6]: compound binding in COS7 lysate, probe aLAP1, primary screen, cell lysate, small-molecule microarray (AID 1124).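 Note: lysate comes from COS7 cells expressing LAP1 and is applied at 0.3 µg/mL; score merges spot fluorescence near 667 nm with signal-to-noise over triplicate slides.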 The settings on record: probe aLAP1, fluorescence, higher = more signal.
The next experiment deals with Sam68 (KHDRBS1). Kind of experiment: Sam68 small-molecule binders, primary screen, biochemical, small-molecule microarray, 635 nm fluorescence (AID 1125).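 Note: score merges 667 nm channel intensity with signal to noise over triplicate slides.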 The settings on record: small-molecule microarray binding, higher = more signal.
Experiment [7] concerns Chordin-like protein 2 (CHRDL2). Kind of experiment: CHRDL2 small-molecule binders, primary screen, biochemical, small-molecule microarray, 635 nm fluorescence (AID 1126).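 Note: printed compound slides probed with Chrdl2 protein at 4 µg/mL for 1 h at 4 C; score merges 667 nm emission intensity with signal to noise over three replicate slides.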 Conditions: small-molecule microarray binding, fluorescence 635 nm; higher = more signal.
Experiment [8] has as its target Concanavalin-A (Canavalia ensiformis) (UniProt P02866). Kind of experiment: ConA small-molecule binders, primary screen, artefact control for SMM control protein annotation, biochemical, small-molecule microarray, Alexa647 label, 635 nm (AID 1127).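 Note: z combines 667 nm emission intensity with signal-to-noise across three replicate slides.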 The settings on record: ConA-A647 binding fluorescence, higher = more signal.
The nature of experiment [9]: anti-His antibody binders, primary screen, artefact control for SMM control protein annotation, biochemical, small-molecule microarray, 635 nm fluorescence (AID 1128).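 Note: score merges feature fluorescence with signal-to-noise for each printed compound spot.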 The settings on record: anti-His Alexa647 antibody binding, higher = more signal.
Experiment [10] concerns Human papillomavirus type 1a E7 protein (residues 1-88). Kind of experiment: HPV1a E7 small-molecule binders, primary screen, biochemical, small-molecule microarray, residues 1-88, 635 nm (AID 1129). The settings on record: small-molecule microarray binding, fluorescence 635 nm; higher = more signal.
For experiment [11], the target named is Focal adhesion kinase 1 (Homo sapiens) (UniProt Q05397). Kind of experiment: small-molecule microarray binders of FAK, primary screen, biochemical, 635/667 nm fluorescence, BSA, DTT (AID 1130).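 Note: composite of spot emission at 667 nm and signal to noise over triplicate slides.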 Conditions: PTK2 binding, 635 nm fluorescence, higher = more signal.
For experiment [12], the system named is Fibrinogen (Alexa647-labelled). Kind of experiment: fibrinogen binders on compound microarrays, profiling panel, artefact control for SMM control-protein annotation, biochemical, small-molecule microarray, 635/667 nm fluorescence (AID 1131).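 Note: z-score merges 667 nm fluorescence with per-spot signal-to-noise over triplicate slides.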 Conditions: fibrinogen-A647 binding fluorescence, higher = more signal.
Experiment [13] concerns the target Follistatin (Homo sapiens) (UniProt P19883). Kind of experiment: follistatin binders on small-molecule microarrays, primary screen, biochemical, small-molecule microarray, 635/667 nm fluorescence (AID 1132). The settings on record: FST binding, 635 nm fluorescence, higher = more signal.
Experiment [14] addresses Fibroblast growth factor 2 (Homo sapiens) (UniProt P09038). Kind of experiment: FGF2 binders on small-molecule microarrays, primary screen, biochemical, small-molecule microarray, 635/667 nm fluorescence (AID 1133). Conditions: small-molecule microarray binding, FGF2, fluorescence 635/667; higher = more signal.
Experiment [15] in a line: mitochondrial membrane potential change in A549 cells, profiling panel, cell-based, JC-1 fluorescence, basal, 24 h, 100 nL (AID 1138).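 Note: A549 lung adenocarcinoma cells under basal conditions with no added stimulus; test concentration not given here.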 Conditions: higher = more signal.
A further experiment has as its system Lefty1. Kind of experiment: Lefty1 binders on small-molecule microarrays, primary screen, biochemical, small-molecule microarray, 635/667 nm fluorescence (AID 1139). The settings on record: small-molecule microarray binding, fluorescence 635/667; higher = more signal.
Experiment [16] concerns wheat germ agglutinin (Triticum aestivum), Alexa647-labelled. Kind of experiment: wheat germ agglutinin binders on compound microarrays, profiling panel, artefact control for SMM control-protein annotation, biochemical, small-molecule microarray, 635/667 nm fluorescence (AID 1140).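 Note: score merges 667 nm feature emission with signal to noise over triplicate slides.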 The settings on record: WGA-A647 binding, 635 nm fluorescence, higher = more signal.
For experiment [17], the target named is Luciferin 4-monooxygenase (Photinus pyralis) (UniProt P08659). Kind of experiment: firefly luciferase enzyme inhibitors, primary screen, biochemical, luminescence, purified enzyme, 2006 set (AID 1141).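 Note: cell-free assay with purified firefly luciferase at 100 ng per well in PBS; test concentration not given here.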 Conditions: SteadyGlo luminescence, 30 min, higher = more signal, called active from +8 up or from −8 down.

The structures appear in SMILES notation. The source made the active and inactive calls.

Chain of Fibroblast growth factor 2 (Homo sapiens) (P09038 whole entry, looked up): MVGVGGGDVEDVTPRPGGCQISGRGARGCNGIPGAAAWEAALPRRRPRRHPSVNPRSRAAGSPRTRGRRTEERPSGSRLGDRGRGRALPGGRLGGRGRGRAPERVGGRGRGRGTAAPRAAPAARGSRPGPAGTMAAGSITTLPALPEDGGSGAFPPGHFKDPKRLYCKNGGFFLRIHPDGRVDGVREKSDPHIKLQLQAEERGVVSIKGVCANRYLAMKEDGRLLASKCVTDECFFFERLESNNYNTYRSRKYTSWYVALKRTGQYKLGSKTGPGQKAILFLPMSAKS
Chain of Follistatin (Homo sapiens) (P19883 whole entry, looked up): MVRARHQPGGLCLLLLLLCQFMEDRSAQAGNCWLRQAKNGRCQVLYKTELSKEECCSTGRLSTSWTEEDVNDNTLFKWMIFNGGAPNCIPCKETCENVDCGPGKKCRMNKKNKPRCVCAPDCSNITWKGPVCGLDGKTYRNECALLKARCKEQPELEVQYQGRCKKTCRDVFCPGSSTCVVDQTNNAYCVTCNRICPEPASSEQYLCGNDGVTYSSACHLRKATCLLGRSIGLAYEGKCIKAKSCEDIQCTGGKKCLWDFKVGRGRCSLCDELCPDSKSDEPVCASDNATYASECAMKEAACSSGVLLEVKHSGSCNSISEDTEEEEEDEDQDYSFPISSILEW
Chain of Focal adhesion kinase 1 (Homo sapiens) (Q05397 whole entry, looked up): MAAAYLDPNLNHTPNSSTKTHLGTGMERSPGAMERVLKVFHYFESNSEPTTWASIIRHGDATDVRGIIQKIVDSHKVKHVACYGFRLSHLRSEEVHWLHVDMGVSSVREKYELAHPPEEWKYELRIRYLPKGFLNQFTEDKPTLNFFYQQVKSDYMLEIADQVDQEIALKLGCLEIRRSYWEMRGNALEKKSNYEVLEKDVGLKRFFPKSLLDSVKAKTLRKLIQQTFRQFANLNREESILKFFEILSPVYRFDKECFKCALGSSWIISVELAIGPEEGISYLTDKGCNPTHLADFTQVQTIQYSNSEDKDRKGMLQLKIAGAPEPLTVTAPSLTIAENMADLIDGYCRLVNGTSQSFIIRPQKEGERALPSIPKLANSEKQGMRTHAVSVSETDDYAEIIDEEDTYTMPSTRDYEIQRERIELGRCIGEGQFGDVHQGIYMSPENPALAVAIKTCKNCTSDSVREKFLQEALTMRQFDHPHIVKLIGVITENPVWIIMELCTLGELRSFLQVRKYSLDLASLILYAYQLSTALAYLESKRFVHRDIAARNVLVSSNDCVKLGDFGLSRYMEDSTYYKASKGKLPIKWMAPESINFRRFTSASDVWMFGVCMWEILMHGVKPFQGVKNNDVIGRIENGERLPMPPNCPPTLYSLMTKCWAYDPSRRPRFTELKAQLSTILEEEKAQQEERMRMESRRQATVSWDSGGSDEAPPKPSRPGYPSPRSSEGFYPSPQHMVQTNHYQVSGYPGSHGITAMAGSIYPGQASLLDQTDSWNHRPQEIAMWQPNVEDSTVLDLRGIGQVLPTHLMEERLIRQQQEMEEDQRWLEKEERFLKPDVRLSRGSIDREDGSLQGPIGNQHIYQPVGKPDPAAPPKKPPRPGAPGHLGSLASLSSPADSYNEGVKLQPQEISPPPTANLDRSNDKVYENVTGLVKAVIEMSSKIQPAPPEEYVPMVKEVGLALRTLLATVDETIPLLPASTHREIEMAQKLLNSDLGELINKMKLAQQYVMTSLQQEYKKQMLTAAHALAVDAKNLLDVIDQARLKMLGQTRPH
Chain of Luciferin 4-monooxygenase (Photinus pyralis) (P08659 whole entry, looked up): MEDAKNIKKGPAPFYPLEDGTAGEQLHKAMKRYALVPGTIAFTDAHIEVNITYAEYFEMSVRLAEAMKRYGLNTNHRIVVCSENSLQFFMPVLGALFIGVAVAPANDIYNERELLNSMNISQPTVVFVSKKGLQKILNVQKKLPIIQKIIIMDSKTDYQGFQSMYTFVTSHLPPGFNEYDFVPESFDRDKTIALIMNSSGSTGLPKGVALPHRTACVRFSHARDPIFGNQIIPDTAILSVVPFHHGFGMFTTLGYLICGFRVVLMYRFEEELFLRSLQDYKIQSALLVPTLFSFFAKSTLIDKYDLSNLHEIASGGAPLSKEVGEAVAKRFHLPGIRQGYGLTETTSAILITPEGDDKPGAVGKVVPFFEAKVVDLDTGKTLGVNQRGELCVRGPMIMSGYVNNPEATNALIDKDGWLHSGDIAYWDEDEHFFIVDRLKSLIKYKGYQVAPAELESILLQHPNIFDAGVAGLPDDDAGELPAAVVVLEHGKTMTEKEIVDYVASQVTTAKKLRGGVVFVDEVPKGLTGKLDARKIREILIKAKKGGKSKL
Chain of Concanavalin-A (Canavalia ensiformis) (P02866 whole entry, looked up): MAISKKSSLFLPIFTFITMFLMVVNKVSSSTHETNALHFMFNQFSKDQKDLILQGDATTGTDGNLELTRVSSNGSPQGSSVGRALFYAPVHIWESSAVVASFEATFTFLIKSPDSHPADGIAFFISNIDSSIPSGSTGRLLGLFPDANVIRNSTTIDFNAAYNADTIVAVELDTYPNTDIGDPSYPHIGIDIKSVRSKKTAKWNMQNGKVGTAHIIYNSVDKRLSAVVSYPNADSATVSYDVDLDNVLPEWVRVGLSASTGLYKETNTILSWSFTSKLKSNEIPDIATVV
Chain of Albumin (Bos taurus) (P02769 whole entry, looked up): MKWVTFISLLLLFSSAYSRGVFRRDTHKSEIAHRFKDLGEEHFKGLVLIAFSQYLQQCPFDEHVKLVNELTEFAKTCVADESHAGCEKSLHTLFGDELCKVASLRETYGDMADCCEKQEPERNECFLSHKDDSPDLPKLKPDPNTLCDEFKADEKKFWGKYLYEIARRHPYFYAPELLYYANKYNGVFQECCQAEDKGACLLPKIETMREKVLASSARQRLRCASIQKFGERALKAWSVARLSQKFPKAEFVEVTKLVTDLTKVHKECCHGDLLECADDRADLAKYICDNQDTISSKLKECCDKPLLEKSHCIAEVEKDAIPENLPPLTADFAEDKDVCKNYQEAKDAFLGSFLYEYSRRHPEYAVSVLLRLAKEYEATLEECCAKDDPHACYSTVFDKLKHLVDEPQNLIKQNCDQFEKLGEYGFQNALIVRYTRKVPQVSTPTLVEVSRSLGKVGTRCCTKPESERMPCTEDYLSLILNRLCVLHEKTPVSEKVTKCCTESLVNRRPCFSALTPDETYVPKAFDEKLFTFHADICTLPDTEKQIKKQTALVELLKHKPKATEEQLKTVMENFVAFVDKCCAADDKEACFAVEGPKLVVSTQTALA

In the case of `O=C1[C@@]23C=C(Br)[C@H](C[C@@H]2CCOC3)[C@@]12CO2`, the composite z-score was -0.169 in the experiment with Albumin (Bos taurus); 0.146 in experiment [2]; -0.162 in experiment [3]; -0.0433 in experiment [4]; -0.128 in [5]; 0.522 in [6]. The composite z-score was 0.166 in the experiment on Sam68 (KHDRBS1); 0.518 in experiment [7]; 0.311 in experiment [8]; 0.477 in experiment [9]; 0.235 in [10]; -0.176 in [11]. In addition, the composite z-score in [12] is 0.332; in experiment [13], 0.327; in experiment [14], 0.469; in the experiment with Lefty1, 0.406; in experiment [16], 0.128. For the same compound, the composite Z-score in experiment [1] was -0.775 (inactive). Also, the z-score in experiment [15] is 1.23; in experiment [17], -0.54 (inactive).
For the compound `CCCC[C@@H]1C[C@H]1[C@@H](NC(=O)c1ccco1)c1ccccc1C(F)(F)F`, the composite z-score came to 0.706 in the experiment with Albumin (Bos taurus); 1.91 in [2]; 0.752 in experiment [3]; 0.561 in [4]; 1.09 in experiment [5]; 0.451 in experiment [6]. The composite z-score was -0.215 with Sam68 (KHDRBS1); 0.23 in experiment [7]; 0.418 in [8]; -0.422 in [9]; 0.0662 in [10]; 0.57 in [11]. In addition, the composite z-score in experiment [12] is 0.349; in [13], 0.674; in [14], -0.527; in the experiment on Lefty1, -0.302; in [16] it was 1.15. For the same compound, the composite Z-score in experiment [1] is -0.234 (inactive). For the same compound, the values for the z-score in experiment [15] and in [17] were -0.914 and 1.8 (inactive), respectively.
Turning to `COc1ccc([Si](C)(C)[C@@H]2[C@@H](CCO)O[C@]3(C(=O)N(Cc4ccc(N(C=O)c5ccccc5)cc4)c4ccccc43)[C@H]2C)cc1`, the composite z-score in the experiment with Albumin (Bos taurus) is 0.842; in [2], 0.0842; in experiment [3] it was -0.0621; in [4], 0.285; in [5] it was 0.313; in [6], -0.456. The composite z-score in the experiment on Sam68 (KHDRBS1) was 0.495; in [7], -0.402; in experiment [8], 0.786; in [9], 0.297; in [10], 0.34; in [11], 0.0744. Further, the composite z-score in experiment [12] turned out to be 0.845; in [13], 0.735; in [14], 0.526; in the experiment with Lefty1, 0.0434; in [16], 1.06. Further, in experiment [1], the composite Z-score was -0.119 (inactive). Besides, the values for the z-score in experiment [15] and in experiment [17] were -0.0272 and 0.0379 (inactive), respectively.
Turning to `C=C(/C(=C/C[C@H](OC(C)=O)c1ccccc1OCCO)c1cnc2ccccc2c1)C(C)C`, the composite z-score in the experiment with Albumin (Bos taurus) is 0.0816; in experiment [2], 0.16; in experiment [3], -0.102; in [4] it was 0.722; in [5], 0.202; in [6] it was -0.0507. Further, the composite z-score in the experiment on Sam68 (KHDRBS1) was 0.461; in experiment [7] it was 0.384; in experiment [8], 0.922; in experiment [9] it was -0.577; in experiment [10] it was 0.0336; in experiment [11], 0.119. Besides, the composite z-score in experiment [12] was -0.498; in experiment [13], 1.3; in [14], 0.58; in the experiment with Lefty1, 0.505; in experiment [16], 1.07. Moreover, the composite Z-score in experiment [1] was -0.323 (inactive). Also, the z-score in experiment [15] is 1.12; in experiment [17], -1.14 (inactive).
With `Oc1ccc2cc[n+](Cc3sc4ccccc4c3Cl)cc2c1`, the composite z-score was -0.49 with Albumin (Bos taurus); 0.0854 in experiment [2]; -0.0694 in experiment [3]; 0.888 in [4]; 2.88 in experiment [5]; 1.07 in [6]. Besides, the composite z-score was -0.702 in the experiment with Sam68 (KHDRBS1); 0.617 in experiment [7]; 0.376 in [8]; -0.146 in experiment [9]; -0.537 in experiment [10]; 0.703 in experiment [11]. Further, the composite z-score is -0.462 in experiment [12]; 1.33 in [13]; 0.567 in experiment [14]; 0.506 with Lefty1; 1.14 in [16]. The composite Z-score in experiment [1] was 0.598 (inactive). The z-score in experiment [15] is -0.832; in experiment [17], -0.226 (inactive).
